# Source: PubChem BioAssay (several laboratories)
# HSP90 refold inh: inhibitors of HSP90 luciferase refolding in rabbit reticulocyte lysate | inhibition, % at 5.6 µM | luciferase refolding luminescence, 3 h | AID 1789 | 0.91% of 290,000 active;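 active = inhibition above the screen-wide mean plus 3 SD, computed separately per campaign, cut at about 16% in these data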;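 note: 0% = DMSO wells and 100% = 60 µM geldanamycin wells; inhibitors lower the luminescence because luciferase stays unfolded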
# TWEAK-Fn14 inh: inhibitors of TWEAK-Fn14 interaction signaling; AID 1159606; TWEAK-stimulated Fn14 reporter cells, luciferase luminescence, 8 h; 2% of 360,000 active; inhibition, % at 10 µM; in the data active = inhibition above about 50%
# HIF-2a block: HIF-2a inhibition; 786-0 RCC cells HIF-2a reporter, luciferase luminescence, overnight; inhibition, % at 18.8 µM; 0.72% of 360,000 active;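 active = inhibition of the luminescence signal of 40% or more relative to plate controls, in a single-dose primary screen at 18.75 µM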
# TROY signal inh: inhibitors of TROY-dependent NF-kB signaling; Q293 LMP1-TROYcd NF-kB luciferase reporter, 4 h; inhibition, % at 10 µM; 0.98% of 360,000 active; AID 1347056;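 active = compounds whose plate-normalised and pattern-corrected inhibition of the luciferase reporter signal at the single screening dose is 50% or more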
# aSyn UTR inh: 5' untranslated region of α-synuclein, MLPCN primary screen | alpha-synuclein 5'UTR reporter, inhibitor activity | inhibition, % (tested at 7.5 µM) | 0.82% of 300,000 active; in the data active = inhibition above about 60%;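 note: H4 neuroglioblastoma cells stably carrying SNCA 5'UTR luciferase fusion; 0% = DMSO wells and 100% = positive control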
# TRAIL sens C8: caspase-8 TRAIL sensitization; 1% of 360,000 active; inhibition (viability loss, TRAIL sensitization), % at 10 µM; AID 624354; NB7+C8 cells + TRAIL, ATPlite viability luminescence;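 active = compounds causing at least 50% loss of cell viability in the single-dose screen, relative to plate controls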
# Mdm2 MdmX conf: Mdm2/MdmX (human) interaction inhibition, confirmed | SaOS-2 split-luciferase Mdm2/MdmX complementation, luminescence | AID 504601 | shares compounds with HIF-2a block | inhibition, % at 8 µM | 99% of 740 active;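 active = mean inhibition of the luminescence signal across two replicates at or above 26 percent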
# Target sequence (O15151 whole entry, looked up): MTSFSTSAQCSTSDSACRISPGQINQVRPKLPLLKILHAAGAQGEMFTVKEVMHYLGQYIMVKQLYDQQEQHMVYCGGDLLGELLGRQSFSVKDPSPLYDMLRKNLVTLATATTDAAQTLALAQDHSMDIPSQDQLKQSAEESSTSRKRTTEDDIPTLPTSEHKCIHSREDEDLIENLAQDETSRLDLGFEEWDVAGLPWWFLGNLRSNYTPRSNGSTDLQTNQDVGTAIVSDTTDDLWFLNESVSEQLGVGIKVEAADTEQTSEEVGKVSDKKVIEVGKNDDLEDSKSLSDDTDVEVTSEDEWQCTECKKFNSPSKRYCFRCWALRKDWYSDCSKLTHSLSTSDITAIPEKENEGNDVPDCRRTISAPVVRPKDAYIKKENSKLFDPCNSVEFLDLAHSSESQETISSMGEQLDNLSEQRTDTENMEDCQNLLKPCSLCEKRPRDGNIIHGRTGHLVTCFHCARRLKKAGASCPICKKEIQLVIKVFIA
# Target sequence (Q00987 whole entry, looked up): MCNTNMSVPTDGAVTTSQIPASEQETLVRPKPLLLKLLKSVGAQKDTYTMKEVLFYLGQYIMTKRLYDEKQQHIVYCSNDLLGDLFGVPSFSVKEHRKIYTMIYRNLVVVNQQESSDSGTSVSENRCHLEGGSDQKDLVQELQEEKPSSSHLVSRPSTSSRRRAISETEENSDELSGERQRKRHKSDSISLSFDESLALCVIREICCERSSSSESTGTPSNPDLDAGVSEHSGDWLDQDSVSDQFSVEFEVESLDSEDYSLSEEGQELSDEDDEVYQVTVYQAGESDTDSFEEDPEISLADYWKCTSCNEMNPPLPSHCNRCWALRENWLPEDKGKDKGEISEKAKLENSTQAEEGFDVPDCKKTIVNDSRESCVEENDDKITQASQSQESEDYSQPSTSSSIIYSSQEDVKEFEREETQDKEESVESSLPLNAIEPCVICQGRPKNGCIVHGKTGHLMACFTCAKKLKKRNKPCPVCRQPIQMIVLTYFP
# HIF-2a conf: confirmation of HIF-2a inhibitors | shares compounds with HIF-2a block | inhibition, % at 18.8 µM | AID 651580 | 786-0 RCC cells, HIF-2a luciferase reporter luminescence, overnight | 56% of 1,800 active;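 active = mean inhibition across four replicates of at least 40 percent at the single tested concentration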
# HIF-1a cs: HIF-1a inhibition counter-screen for HIF-2a hits. inhibition, % at 18.8 µM. 72% of 1,800 active. shares compounds with HIF-2a block. AID 651589. MiaPaCa-2 HIF-1a luciferase reporter, desferoxamine, overnight;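 active = mean inhibition of the reporter signal across four replicates at the single tested dose of 50% or more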
# Numbers without * were called inactive; ? = inconclusive; / = not tested or not shown. Shown are actives, neighbours in structure and some others; about 3.9% of the full set was active somewhere.
SMILES,HSP90 refold inh,TWEAK-Fn14 inh,HIF-2a block,TROY signal inh,aSyn UTR inh,TRAIL sens C8,HIF-2a conf,HIF-1a cs,others
CCOC(=O)NC(=S)Nc1ccc(OC)cc1,-1,-16,-110,-22,-36,-1,/,/,
CCCNC(=O)C1(C)CCCN(Cc2ccccc2F)C1 (stereo not drawn),/,3,5,7,/,-13,/,/,
CN1CCC(N2CCN(C3CN(Cc4ccc(F)cc4)S(=O)(=O)C3)CC2)CC1 (stereo not drawn),/,-20,1,14,/,1,/,/,
CCC(=O)OCCNc1cc(Sc2nccn2C)c2nonc2c1[N+](=O)[O-],0,37,91*,44,16,18,80*,105*,
CCCCCOc1ccc(/C=C/c2c([N+](=O)[O-])c(=O)n(C)c(=O)n2C)cc1,14,40,42*,14,-175,1,12,1,
Cc1cc(C(=O)CSc2nn(-c3ccccc3)c(=S)s2)c(C)n1Cc1ccco1,1,19,-10,3,5,-7,/,/,
COC(=O)CCn1nnc(-c2ccc(C(C)C)cc2)n1,-1,68*,91*,50*,119*,8,96*,75*,
OC(c1ccccc1)c1nc(-c2cccc(C(F)(F)F)c2)cs1 (stereo not drawn),/,-45,-139,-30,/,-15,/,/,
Cc1cc(=O)n2[nH]c(-c3cccnc3)nc2n1,-3,/,/,/,-8,/,/,/,
C[C@@H]1CN([C@H](C)CO)C(=O)CCCn2nncc2CO[C@H]1CN(C)Cc1ccc2c(c1)OCO2,/,1,13,-7,/,-8,/,/,
CC(C)n1c(/C=C/[C@@H](O)C[C@@H](O)CC(=O)O)c(-c2ccc(F)cc2)c2ccccc21,-2,14,39*,-5,64*,12,20,-39,
COc1cccc(C(C)(O)c2nc(-c3cccs3)cs2)c1 (stereo not drawn),/,31,3,31,/,13,/,/,
[O-]/[N+](=C/c1ccco1)c1ccccc1,14,-20,-12,-25,-21,-5,/,/,
Cc1noc(-c2ccc(Cl)cc2)c1C(=O)O/N=C(\N)c1ccc(C(C)(C)C)cc1,-5,-19,0,-24,43,94*,/,/,Mdm2 MdmX conf=103*
COc1ccc(-c2csc3ncn(-c4cccc(C)c4)c(=O)c23)cc1OC,3,-13,41*,-4,20,-6,2,2,
CC[C@]1(C(=O)OC)[C@H]2C(=O)N(Cc3ccccc3)C(=O)[C@H]2[C@H]2CN=C(SCc3ccc(C)cc3)N21,/,9,7,-6,/,6,/,/,Mdm2 MdmX conf=97*
Cc1cc(C)nc(Nc2nc(C(N)CCc3ccccc3)cs2)n1 (stereo not drawn),/,3,0,6,/,7,/,/,
Cn1c(/C=C/c2cccc([N+](=O)[O-])c2)c([N+](=O)[O-])c(=O)n(C)c1=O,6,57*,45*,22,-194,11,38,57*,
COC(CN(C(=O)CCl)C(C(=O)NC1CCCCC1)c1ccccc1C)OC (stereo not drawn),3,41,47*,-3,-71,10,10,84*,
CCCC(=O)N1CCCC(c2cc(C(=O)Nc3ccccc3)no2)C1 (stereo not drawn),/,95*,43*,83*,/,52*,66*,71*,
CCN1C(=O)/C(=C\c2ccncc2)SC1=S,4,1,9,-1,24,6,/,/,
O=C(/C=C/c1ccccc1)CC(O)(c1ccccc1)C(F)(F)C(F)F (stereo not drawn),2,69*,70*,64*,-3,20,53*,106*,
CC1CN(CCOCCSc2ccc(Cl)cc2)CC(C)O1 (stereo not drawn),-4,-13,4,-12,16,5,/,/,
O=C1CCCCCN1Sc1ccccc1,14,5,44*,10,-21,-6,31,8,
CN(Cc1nc2ccccc2c(=O)[nH]1)C(=O)c1cccc(S(=O)(=O)N2CCc3ccccc32)c1,/,-49,-4,13,/,31,/,/,
SMILES,HSP90 refold inh,TWEAK-Fn14 inh,HIF-2a block,TROY signal inh,aSyn UTR inh,TRAIL sens C8,HIF-2a conf,HIF-1a cs,others
Cc1ccsc1CNC(=O)C1(C)CCCN1CC(C)C (stereo not drawn),/,18,17,-2,/,6,/,/,
NC(=O)COc1ccc(C(=O)/C=C2/C(=O)Nc3ccccc32)cc1,3,47,46*,1,-4,28,35,25,
NC(N)=N/N=C/c1ccc(OCc2ccccc2Cl)cc1,6,-14,93*,7,-54,35,-16,106*,
CC1=C(C(=O)NCc2ccco2)C2(CCC(C)CC2)OC1=O (stereo not drawn),1,13,23,-5,-14,-9,/,/,
C(=N\Nc1nc2ccccc2[nH]1)/c1ccccc1,-1,11,-341,-4,-175,4,/,/,
Cn1nnnc1Sc1ncnc2scc(-c3ccsc3)c12,/,72*,66*,33,/,-3,49*,100*,Mdm2 MdmX conf=103*
O=C(COc1ccc(Cl)cc1Br)NCC(c1ccco1)N1CCCC1 (stereo not drawn),/,-11,-89,-26,/,-5,/,/,
CC(CNC(=O)CC[C@H]1O[C@@H](n2ccc(=O)[nH]c2=O)[C@H](O)[C@@H]1O)c1ccccc1 (stereo partly drawn),/,-6,8,-8,/,-2,/,/,
CSc1ncccc1C(=O)NCc1nnc2ccccn12,/,-2,19,-1,/,4,/,/,
CN1CCN(c2ccc(-c3ccc4ccccc4n3)cc2)CC1,89*,103*,87*,92*,112*,90*,97*,87*,
CCOC(=O)c1cc(-c2csc(Nc3c(C)cc(C)cc3C)n2)on1,-1,-20,57*,-7,/,-7,19,16,
Oc1ccc2ccccc2c1/C=N/Nc1nnc(-c2ncc[nH]2)c2ccccc12,6,31,-32,6,102*,21,/,/,Mdm2 MdmX conf=92*
Cc1ccc(C(=O)N/C(=C\c2ccc(-c3ccc(Cl)cc3)o2)C(=O)NCCCN(C)C)cc1,0,-47,15,-12,?,20,/,/,Mdm2 MdmX conf=103*
Cn1c(NCc2cccnc2)nc2cc(-c3cccc(C(=O)NCCO)c3)sc2c1=O,/,-11,-7,-5,/,-19,/,/,
COc1ccccc1S(=O)(=O)N(C)C[C@@H]1OCc2cnnn2CCCC(=O)N([C@@H](C)CO)C[C@@H]1C,/,3,2,5,/,-8,/,/,
